For 28 compounds, Inhibition results are on record in ChEMBL document CHEMBL1157539, “Thousands of chemical starting points for antimalarial lead identification” (Nature, 2010).

Molecules are shown by their SMILES.

Format in all cases: functional
Assay [1] deals with Plasmodium falciparum. Briefly: GSK_TCMDC: Inhibition of Plasmodium falciparum 3D7 in whole red blood cells, using parasite LDH activity as an index of growth. Test compounds present at 2uM.
Assay [2] relates to Plasmodium falciparum. Briefly: GSK_TCMDC: Inhibition of Plasmodium falciparum Dd2 in whole red blood cells, using parasite LDH activity as an index of growth. Test compounds present at 2uM.
Another assay deals with HepG2. Briefly: GSK_TCMDC: Percent inhibition of human HepG2 cell line. Test compounds present at 10uM.

Consider `O=C(NCCCCN1CCC(c2c[nH]c3ccc(-c4ccccc4)cc23)CC1)c1ccc(-c2ccccc2)cc1.O=C(O)C(=O)O`, for which the Inhibition in the assay with Plasmodium falciparum [1] amounted to 97%; in the assay with Plasmodium falciparum [2], 40%; with HepG2 it was 48%.

With `NCCCNc1ccc(-c2ccc(NC(=O)Nc3cc(C(F)(F)F)ccc3F)cc2)cn1.O=C(O)C(F)(F)F`, the Inhibition in the assay with Plasmodium falciparum [1] is recorded as 100%; in the assay on Plasmodium falciparum [2], 66%; with HepG2 it was 0%.

Consider `COc1ccc(Cl)cc1NC(=O)C(C)Nc1ccc(-c2ccccc2)cc1` (centres undefined), for which the values for the Inhibition in the assay with Plasmodium falciparum [1], in the assay with Plasmodium falciparum [2] and in the assay with HepG2 were 91%, 89% and 0%, respectively.

Turning to `O=C(O)C(F)(F)F.O=C1CCCN1CCCNCc1cccc(-c2ccc(-c3nc4cc(C(F)(F)F)ccc4[nH]3)s2)c1`, the Inhibition in the assay on Plasmodium falciparum [1] turned out to be 100%; with Plasmodium falciparum [2] it was 99%; in the assay on HepG2 it was 19%.

As for `CC(C)c1ccc(CN2CCC(NC(=O)c3ccc(-c4cccc(Cl)c4)s3)CC2)cc1.O=C(O)C(F)(F)F`, the figures for the Inhibition with Plasmodium falciparum [1], in the assay with Plasmodium falciparum [2] and with HepG2 were 82%, 6% and 50%, respectively.

`CNCc1ccc(-c2ccc3ccnc(N)c3c2)cc1`: the Inhibition in the assay on Plasmodium falciparum [1] was 94%; in the assay with Plasmodium falciparum [2], 98%; in the assay on HepG2 it was 46%.

With `Cc1cc(N(CCN2CCCCC2)CCN2CCCCC2)nc(Nc2ccc(Cl)cc2)n1.Cl`, the Inhibition in the assay on Plasmodium falciparum [1] is on record as 100%; with Plasmodium falciparum [2] it was 79%; in the assay on HepG2, 19%.

Take `CCc1cc(Br)c(CNCCCNc2cc(=O)c3ccccc3[nH]2)s1.Cl`: the Inhibition was 90% with Plasmodium falciparum [1], 45% in the assay on Plasmodium falciparum [2] and 6% in the assay on HepG2.

As to `Cc1ccc(C)c2sc(N(CCCn3ccnc3)C(=O)c3ccco3)nc12.Cl`, the Inhibition came to 96% in the assay with Plasmodium falciparum [1], 63% with Plasmodium falciparum [2] and 28% with HepG2.

As for `CC(=O)N[C@H](C(=O)Nc1ccc(-c2ccc(-c3nc4cc(C(F)(F)F)ccc4[nH]3)cc2)cc1)C(C)C`, the Inhibition in the assay on Plasmodium falciparum [1] was 88%; in the assay with Plasmodium falciparum [2] it was 76%; in the assay with HepG2 it was 24%.

Consider `O=C(O)C(F)(F)F.O=C1CCCN1CCCNCc1ccc(-c2ccc(-c3nc4cc(F)ccc4[nH]3)cc2)cc1`, for which the Inhibition is 100% in the assay on Plasmodium falciparum [1], 99% with Plasmodium falciparum [2] and 16% in the assay on HepG2.

As to `CCOc1cc2c(cc1OCC)C(c1ccc(O)c(Cl)c1)NCC2.Cl` (centres undefined), the Inhibition with Plasmodium falciparum [1] turned out to be 98%; in the assay with Plasmodium falciparum [2], 98%; with HepG2, 6%.

As for `Cc1cc(C(=O)Nc2ccc3c(c2)CCN3C2CCN(Cc3ccc4nsnc4c3)C2)no1` (centres undefined), the Inhibition in the assay on Plasmodium falciparum [1] came out at 90%; in the assay on Plasmodium falciparum [2], 94%; in the assay with HepG2, 0%.

As for `Cc1nnnn1-c1ccc(C(=O)N2CCC3(CC2)CN(Cc2ccc(Cl)c(Cl)c2)C(=O)O3)cc1`, the figures for the Inhibition in the assay with Plasmodium falciparum [1], in the assay on Plasmodium falciparum [2] and with HepG2 were 100%, 99% and 2%, respectively.

In the case of `COc1ccc(CNCc2ccc(F)cc2)cc1-c1cccc(S(=O)(=O)NCCN2CCCC2)c1.O=C(O)C(F)(F)F`, the Inhibition came to 100% with Plasmodium falciparum [1], 54% in the assay with Plasmodium falciparum [2] and 43% in the assay with HepG2.

Regarding `CC(=O)Oc1c(C2C=CCCC2)c(OC(C)=O)c2ccccc2c1OC(C)=O` (centres undefined), the Inhibition was 95% in the assay on Plasmodium falciparum [1], 79% in the assay with Plasmodium falciparum [2] and 10% in the assay with HepG2.

As to `COc1cccc(C(=O)Nc2ccc(Nc3nc(C)cc(N4CCCCC4)n3)cc2)c1OC`, the values for the Inhibition with Plasmodium falciparum [1], in the assay with Plasmodium falciparum [2] and in the assay on HepG2 were 92%, 27% and 47%, respectively.

As to `CCCCCCOc1ccc(/C(N)=N\Cc2ccccc2)c2c1CCCC2.Cl`, the results for the Inhibition in the assay on Plasmodium falciparum [1], in the assay on Plasmodium falciparum [2] and with HepG2 were 96%, 35% and 62%, respectively.

Regarding `Cc1cc(N[C@@H](Cc2ccccc2)C(=O)Nc2ccccc2)nc(NCCc2ccc(F)cc2)n1.O=C(O)C(F)(F)F`, the Inhibition with Plasmodium falciparum [1] is reported as 96%; in the assay with Plasmodium falciparum [2], 81%; with HepG2 it was 26%.

As to `CCOc1c(CCNCCCCNCCc2ccc3ccccc3c2OCC)ccc2ccccc12.CS(=O)(=O)O`, the Inhibition is recorded as 94% in the assay on Plasmodium falciparum [1], 87% in the assay with Plasmodium falciparum [2] and 100% in the assay with HepG2.

Turning to `CCN(CC)CCNC(=O)c1ccc(NC(=O)c2ccc(-c3cc(NC(=O)CC4CCCC4)ccc3C)cc2)cc1`, the Inhibition is on record as 99% in the assay with Plasmodium falciparum [1], 95% in the assay on Plasmodium falciparum [2] and 12% in the assay on HepG2.

Take `Cc1nc(C)c(-c2ccc(C(=O)c3ccc(Cl)cc3)cc2)c(O)c1Br`: the Inhibition in the assay on Plasmodium falciparum [1] was 97%; in the assay with Plasmodium falciparum [2], 95%; in the assay on HepG2, 10%.

As for `O=C(Nc1ccc(C(F)(F)F)cc1)Nc1cccc([N+](=O)[O-])c1`, the Inhibition is on record as 100% with Plasmodium falciparum [1], 98% in the assay with Plasmodium falciparum [2] and 20% in the assay with HepG2.

Consider `O=C(O)C(F)(F)F.OCCN1CCN(Cc2ccc(-c3cccc(-c4nc5cc(C(F)(F)F)ccc5[nH]4)c3)cc2)CC1`, for which the Inhibition in the assay on Plasmodium falciparum [1] came to 99%; with Plasmodium falciparum [2], 83%; in the assay with HepG2, 29%.

In the case of `CCCCC(=O)Nc1cc(=O)[nH]c2nc(-c3ccc(Cl)cc3)nn12`, the Inhibition turned out to be 89% in the assay on Plasmodium falciparum [1], 77% with Plasmodium falciparum [2] and 1% in the assay with HepG2.

In the case of `O=C(Nc1cccc(F)c1)N(Cc1ccc(-c2cccc(CN3CCNCC3)c2)cc1)C1CCN(Cc2ccccc2)CC1.O=C(O)C(F)(F)F`, the Inhibition was determined as 97% in the assay with Plasmodium falciparum [1], 54% with Plasmodium falciparum [2] and 13% in the assay on HepG2.

`CCCCC(N)COc1cccc2c(-c3ccncc3)c(-c3cccc(NC(=O)Nc4ccccc4)c3)nn12` (centres undefined): the Inhibition with Plasmodium falciparum [1] is reported as 100%; in the assay with Plasmodium falciparum [2], 82%; in the assay on HepG2 it was 13%.

Take `COc1ccc(C=NN=c2cc(C)[nH]c3ccccc23)cc1OC`: the results for the Inhibition with Plasmodium falciparum [1], in the assay on Plasmodium falciparum [2] and in the assay on HepG2 were 91%, 8% and 19%, respectively.

The term Inhibition denotes the percentage by which the read-out fell short of the control. Low values mean little suppression, high ones strong suppression.
